T cruzi growth-1 – T. cruzi proliferation inhibition. inhibition, % at 8.34 µM. 77,000 tested, 5.9% active. T. cruzi beta-gal in NIH3T3, GalScreen luminescence, 90 h;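 active means mean inhibition above about 93%, with at least 55% of replicates each passing it, limit read from the data, passing the limit was not always enough; inconclusive means only one of those two conditions holds; inactive means neither condition holds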
C diff growth – inhibitors of Clostridium difficile growth; Clostridium difficile clinical isolate growth, OD600, 24 h; hits give low values; growth activity, negative = inhibition, % at 16 µg/mL (by protocol); 86,000 tested, 0.25% active; AID 1259249;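 active means mean growth activity at or below -80% and every replicate also at or below -80%; inconclusive means mean at or below -80% but some replicate above -80%; inactive means mean growth activity above -80%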;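 further: 0% = DMSO wells and -100% = levofloxacin 16 µg/mL wells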
T cruzi growth-2 – blocks T. cruzi growth in NIH3T3 host cells | shares compounds with T cruzi growth-1 | T. cruzi beta-gal in NIH3T3, GalScreen luminescence, 90 h | inhibition, % at 8.35 µM | 5,600 tested, 72% active | AID 651739;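 active means mean replicate inhibition above about 95% and at least 55% of replicates individually reaching it, limit read from the data; inconclusive means only one of the two criteria is met; inactive means neither criterion is met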
T cruzi growth-3 – inhibitors of T. cruzi proliferation; inhibition, % at 2.09 µM; 5,600 tested, 21% active; AID 651740; T. cruzi beta-gal in NIH3T3, GalScreen luminescence, 90 h; shares compounds with T cruzi growth-1;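 active means mean inhibition above about 95%, with at least 55% of replicates also reaching it, limit read from the data; inconclusive means meets just one of the two conditions; inactive means meets neither condition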;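 further: plate controls were neutral control median for no effect and positive control median for full effect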
3T3 cytotox – cytotoxicity in mouse NIH/3T3 fibroblasts | shares compounds with T cruzi growth-1 | 5,600 tested, 14% active | NIH/3T3 viability, CellTiter-Glo ATP luminescence, 90 h | AID 651742 | cytotoxicity (signal decrease), % at 8.35 µM;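 active means mean signal decrease across replicates above about 35% based on untreated-well scatter, with enough replicates individually passing, limit read from the data; inconclusive means no rule stated though some were filed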;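 further: 0% = median of neutral control wells and 100% = median of positive control wells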
3T3 cytotox 2 – kills mouse NIH/3T3 fibroblasts. shares compounds with T cruzi growth-1. NIH/3T3 viability, CellTiter-Glo ATP luminescence, 90 h. inhibition, % at 24.9 µM. 5,600 tested, 56% active. AID 651744;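 active means mean loss of cell viability signal at or above a set limit, and enough replicates individually reaching it; inconclusive means meets only the mean limit or only the replicate share; inactive means meets neither condition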;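 further: 0% = median of neutral control wells and 100% = median of positive control wells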
Starred values were filed as active, the others as inactive; ? = inconclusive; / = no result given. Many of the other results were omitted from the sample, so hits are more common in it than they were.

SMILES	T cruzi growth-1	C diff growth	T cruzi growth-2	T cruzi growth-3	3T3 cytotox	3T3 cytotox 2
C[C@@H]1CN([C@@H](C)CO)C(=O)c2cc(-c3ccccc3)cnc2O[C@H]1CN(C)C(=O)Cc1ccccn1	25.4	-2.4	/	/	/	/
C/C=C/c1ccc2c(c1)O[C@@H](CN(C)Cc1cncnc1)[C@@H](C)CN([C@H](C)CO)S2(=O)=O	/	3.4	/	/	/	/
C[C@@H]1CN([C@@H](C)CO)S(=O)(=O)c2ccc(-c3ccc(C#N)cc3)cc2O[C@H]1CN(C)C(=O)Nc1cc(F)ccc1F	98.9	1.6	/	/	/	/
C[C@@H]1CN([C@@H](C)CO)C(=O)c2cc(NS(=O)(=O)c3ccc(F)cc3)ccc2O[C@@H]1CN(C)Cc1ccncc1	65.7	-1.0	/	/	/	/
CCc1csc(N2[C@H](C#N)[C@H](c3ccc(C4=CCCC4)cc3)[C@H]2CO)n1	102.5*	3.7	103.3*	28.8	-5.0	20.1
C[C@@H]1CN([C@H](C)CO)C(=O)c2cc(NC(=O)Nc3ccc(F)cc3)ccc2O[C@@H](C)CCCCO[C@@H]1CN(C)S(=O)(=O)c1ccc(F)cc1	67.3	-9.0	/	/	/	/
CN1c2ccc(-c3ccccc3F)cc2[C@H]2[C@H](CCN2C(=O)Nc2ccc(F)cc2)[C@H]1CO	?	75.2	111.1*	93.6	-14.8	45.4*
CCc1cnc(N2[C@H](C#N)[C@H](c3ccc(C#Cc4ccccc4F)cc3)[C@@H]2CO)s1	97.2*	6.1	100.7*	111.8*	-26.8	-11.0
O=C(C[C@H]1CC[C@H]2[C@@H](COC[C@H](O)CN2CCC(F)(F)F)O1)NCc1ccc(Oc2ccccc2)cc1	108.2*	19.6	104.0*	25.8	9.5	17.4
COc1cccc(C(=O)Nc2ccc3c(c2)OC[C@H](C)NC[C@@H](C)[C@H](OC)CN(C)C3=O)c1	-7.1	/	/	/	/	/
C[C@H]1CCCCO[C@H](CN(C)S(=O)(=O)c2ccc(Cl)cc2)[C@@H](C)CN([C@@H](C)CO)C(=O)c2cc(NS(=O)(=O)c3ccc(Cl)cc3)ccc2O1	78.2	7.9	/	/	/	/
C[C@@H]1CCCCO[C@H](CN(C)Cc2ccc(Cl)c(Cl)c2)[C@@H](C)CN([C@@H](C)CO)C(=O)c2cc(NC(=O)Nc3ccc(C(F)(F)F)cc3)ccc2O1	26.4	21.8	/	/	/	/
COc1ccc(S(=O)(=O)Nc2ccc3c(c2)C(=O)N([C@@H](C)CO)C[C@@H](C)[C@@H](CN(C)C(=O)Cc2ccccc2)OCCCC[C@H](C)O3)cc1	54.5	4.1	/	/	/	/
C/C=C/c1ccc2c(c1)O[C@H](CN(C)Cc1cncnc1)[C@@H](C)CN([C@@H](C)CO)S2(=O)=O	/	-5.2	/	/	/	/
C[C@H](CO)N1C[C@H](C)[C@H](CN(C)Cc2ccc3c(c2)OCO3)Oc2ccc(NC(=O)NC3CCCCC3)cc2C1=O	100.1*	4.4	?	97.0*	27.8	51.3*
OC[C@@H]1[C@@H](c2ccc(-c3ccc(F)cc3)cc2)[C@H]2CN(CCC(F)(F)F)CCCCN12	103.8*	21.0	96.0*	103.3*	96.2*	105.0*
C[C@H](CO)N1C[C@H](C)[C@@H](CN(C)C(=O)CCC(F)(F)F)OCCCC[C@H](C)Oc2ccc(NC(=O)Nc3ccccc3)cc2C1=O	26.6	-0.2	/	/	/	/
C[C@@H]1CN([C@H](C)CO)C(=O)c2cc(NC(=O)NC3CCCCC3)ccc2O[C@H]1CN(C)Cc1ccc(Cl)c(Cl)c1	93.2*	3.1	105.9*	-22.4	19.5	13.4
COc1ccccc1-c1ccc2c(c1)O[C@@H](CN(C)C(C)=O)[C@@H](C)CN([C@H](C)CO)S2(=O)=O	19.5	-0.2	/	/	/	/
O=C(C1=C[C@@H](C2CC2)C[C@@H](OCCCCO)O1)N1CCCCCCC1	/	-10.4	/	/	/	/
COCCNC(=O)c1cc2c(c(-c3cccc(C#CCN(C)C)c3)n1)[C@H](CCO)N(S(=O)C(C)(C)C)C2 (stereo not given in full)	66.9	-5.3	/	/	/	/
CN(C)CC#Cc1ccc([C@@H]2[C@@H](CO)N3CCCCN(C(=O)CN(C)C)C[C@@H]23)cc1	19.3	0.3	/	/	/	/
C[C@@H]1CN([C@@H](C)CO)C(=O)c2cccc(NS(=O)(=O)c3cn(C)cn3)c2O[C@H]1CN(C)C(=O)Nc1ccc(F)cc1	16.4	-4.8	/	/	/	/
CCC(=O)N1[C@@H]2c3ccc(-c4ccccc4F)c(=O)n3C[C@H]1[C@H](CO)[C@H]2C(=O)NC1CCC1	43.1	-0.6	/	/	/	/
O=C(C[C@H]1CC[C@H]2[C@@H](COC[C@@H](O)CN2S(=O)(=O)c2ccc(Cl)cc2)O1)NCc1ccc(Cl)c(Cl)c1	103.7*	/	100.1*	41.1	28.9	55.5*
SMILES	T cruzi growth-1	C diff growth	T cruzi growth-2	T cruzi growth-3	3T3 cytotox	3T3 cytotox 2
CC(C)(C)[S@@](=O)N1Cc2cc(C(=O)NCCc3ccncc3)nc(-c3cccc(-c4cccc(C#N)c4)c3)c2[C@H]1CCO	78.4	/	/	/	/	/
O=C(C[C@H]1C[C@@H]2c3cc(NC(=O)NC4CCCC4)ccc3O[C@@H]2[C@@H](CO)O1)NCc1ccc2c(c1)OCO2	/	-0.8	/	/	/	/
CN(C)C(=O)c1ccc(-c2ccc([C@@H]3[C@H](CO)N4CCCCN(C(=O)C5CCCC5)C[C@@H]34)cc2)cc1	100.0*	-5.6	86.9	85.8	7.9	14.9
CN1C(=O)c2cc(NC(=O)Cc3cccs3)ccc2OC[C@@H]2O[C@@H](CC(=O)NCCc3ccncc3)CC[C@H]21	-83.5	-3.9	/	/	/	/
COc1ccc(NC(=O)N(C)C[C@@H]2OCCCC[C@@H](C)Oc3ccc(NC(=O)Nc4ccc(C(F)(F)F)cc4)cc3C(=O)N([C@@H](C)CO)C[C@@H]2C)cc1	/	-8.0	/	/	/	/
Cc1noc(C)c1NC(=O)Nc1ccc2c(c1)C(=O)N([C@@H](C)CO)C[C@H](C)[C@H](CN(C)Cc1ccccc1)OCCCC[C@@H](C)O2	28.8	/	/	/	/	/
O=C(NC[C@H]1CC[C@@H]2[C@@H](CN2S(=O)(=O)c2ccccc2[N+](=O)[O-])O1)C1CCC1	/	-4.1	/	/	/	/
CC(C)CC#Cc1ccc2c(c1)O[C@@H](CN(C)Cc1cncnc1)[C@@H](C)CN([C@@H](C)CO)S2(=O)=O	69.5	1.3	/	/	/	/
C[C@@H]1CN([C@H](C)CO)C(=O)c2cc(N(C)C)ccc2O[C@H]1CN(C)Cc1ccc(C(=O)O)cc1	9.9	2.6	/	/	/	/
COc1cccc(-c2ccc([C@@H]3[C@H](CO)N4CCCCN(CC5CC5)C[C@@H]34)cc2)c1	0.3	2.4	/	/	/	/
C[C@@H]1CCCCO[C@@H](CN(C)S(=O)(=O)c2ccccc2)[C@H](C)CN([C@@H](C)CO)C(=O)c2cc(NC(=O)Nc3ccccc3)ccc2O1	20.0	/	/	/	/	/
O=C(NCC(F)(F)F)[C@@H]1[C@@H](CO)[C@@H]2Cn3c(ccc(-c4cccnc4)c3=O)[C@@H]2N1Cc1ccncc1	6.0	0.3	/	/	/	/
CC(=O)N1CCCCN2[C@H](CO)[C@H](c3ccc(-c4cccc(C)c4)cc3)[C@@H]2C1	78.2	-10.6	/	/	/	/
CC(C)NC(=O)N(C)C[C@@H]1Oc2cc(C#Cc3ccc(F)cc3)ccc2S(=O)(=O)N([C@H](C)CO)C[C@@H]1C	110.9*	-5.4	97.3*	?	10.8	10.4

Assay outcomes deposited in PubChem BioAssay by Broad Institute.
